# Measurements taken from PubChem BioAssay (Tox21).
# Records with an inconclusive call do not appear. Activity calls are given as the source filed them. Calls follow the shape of the full dose curve.
# Test: qHTS assay to identify small molecule agonists of the progesterone receptor (PR) signaling pathway - cell viability counter screen (AID 1346799); also: nearly all actives have a fitted effect of over 45% in size
# Details: PR-UAS-bla HEK293T viability, CellTiter-Glo luminescence, 16 h; series mostly up to 92.4 µM; activity change, negative = cytotoxicity: at the top concentration
# Description: National Center for Advancing Translational Sciences [NCATS]
# NIH Chemical Genomics Center [NCGC]
# U.S. Environmental Protection Agency [EPA]
# National Institutes of Environmental Health Sciences [NIEHS]
# National Toxicology Program [NTP]
# U.S. Food and Drug Administration [FDA]
# Progesterone receptor (PR), a nuclear hormone receptor, plays an important role in development, metabolic homeostasis and reproduction. It is activated by the steroid hormone progesterone. Endocrine disrupting chemicals (EDCs) and their interactions with steroid hormone receptors like PR causes disruption of normal endocrine function. To identify the compounds that stimulate PR signaling, a PR-UAS-bla GripTite cell line i.e. PR-UAS-bla HEK293T (Invitrogen, Carlsbad, CA, USA) containing a beta-lactamase reporter gene under the control of an UAS response element was used to screen Tox21 10K compound library. The cytotoxicity of the Tox21 compound library against the PR-bla cell line was tested in parallel by measuring the cell viability using CellTiter-Glo assay in the same wells.
# Tox21 Assay Protocol Summary:
# PR-UAS-bla HEK293T cells were dispensed at 3,000 cells/5 uL of assay medium containing 2% charcoal stripped FBS per well into black wall/clear-bottom 1536-well plates using a Multidrop Combi (ThermoFisher Scientific, Waltham, MA) dispenser. After the assay plates were incubated at a 37C and 5% CO2 for 6 hr, 23 nL of compounds dissolved in DMSO, positive controls or DMSO only was transferred to the assay plate by a Pintool station (Kalypsys, San Diego, CA). The plates were incubated at 37C and 5% CO2 for 16 hr. Then 1 uL of LiveBLAzer B/G FRET substrate was added using a Flying Reagent Dispenser (FRD, Aurora Discovery, San Diego, CA), the plates were incubated at room temperature for 2 hours, and fluorescence intensity was measured by an Envision plate reader (PerkinElmer, Shelton, CT). For cell viability readout that measures cytotoxicity, 4 uL/well of CellTiter-Glo reagent was added into the assay plates using a FRD. After 30 min incubation at room temperature, the luminescence intensity in the plates was measured using a ViewLux (PerkinElmer) plate reader.
# % is scaled to controls: 0 for no effect and ±100 for the full control effect; potency is read from the fitted curve at half-maximal effect.
Compound,"activity change, negative = cytotoxicity",Potency
CC1=Nc2ccccc2C1(C)C,65.8% (inactive),–
O=[N+]([O-])c1cccc(C(F)(F)F)c1,-5.26% (inactive),–
S=c1nccc[nH]1,-0.198% (inactive),–
Cc1ccc(C)cc1,8.23% (inactive),–
CC(C)CCCCCOC(=O)CCS,3.53% (inactive),–
O=S(=O)(O)c1ccc(Nc2nc(Nc3ccc(/C=C/c4ccc(Nc5nc(Nc6ccc(S(=O)(=O)O)cc6)nc(N(CCO)CCO)n5)cc4S(=O)(=O)O)c(S(=O)(=O)O)c3)nc(N(CCO)CCO)n2)cc1,0.894% [at 42.5 µM] (inactive),–
CCCCNS(=O)(=O)c1ccc(C)cc1,15% (inactive),–
O=C(O)Cc1ccccc1Nc1c(Cl)cccc1Cl,-22.8% [at 42.5 µM] (inactive),–
C=C(CC)C(=O)c1ccc(OCC(=O)O)c(Cl)c1Cl,17.5% [at 42.5 µM] (inactive),–
CNC(=O)c1ccccc1Sc1ccc2c(/C=C/c3ccccn3)n[nH]c2c1,–,33.5 µM (active)
O=C1NC(=O)[C@@H]2CC=CC[C@H]12,–,8.63 µM (active)
CCCC[P+](C)(CCCC)CCCC,-4.97% (inactive),–
CCCC(=O)OCCc1ccccc1,2.37% (inactive),–
COc1cc(/C=C/c2ccccc2)oc(=O)c1,15.4% (inactive),–
Sc1nc2ccccc2s1,1.44% (inactive),–
O=C(Nc1ccc2c(O)c(N=Nc3ccc(N=Nc4ccc(S(=O)(=O)O)cc4)cc3)c(S(=O)(=O)O)cc2c1)c1ccccc1,5.22% (inactive),–
CC[C@H](C)COC(=O)/C=C/c1ccc(N=Cc2ccc(OC)cc2)cc1,0% (inactive),–
COc1cccc(OC)c1C(=O)O,0.0903% (inactive),–
COc1cc(C)ccc1O,-4.6% (inactive),–
O=C(O)c1ccc2cc(C(=O)O)ccc2c1,-0.243% (inactive),–

Compound,"activity change, negative = cytotoxicity",Potency
CC(C)(C)C1CCC(=O)CC1,-27.6% (inactive),–
C=C(C)c1cccc(C(=C)C)c1,-2.65% (inactive),–
CC(=O)OCC=C(C)C,4.01% [at 42.5 µM] (inactive),–
COc1ccc(NC(=O)CC(C)=O)cc1,-0.993% (inactive),–
O=C(O)[C@H](O)[C@@H](O)[C@H](O[C@@H]1O[C@H](CO)[C@H](O)[C@H](O)[C@H]1O)[C@H](O)CO,3.27% [at 42.5 µM] (inactive),–
COC(C)=O,2.83% (inactive),–
O=c1[nH]c(=O)n([C@H]2C[C@H](O)[C@@H](CO)O2)cc1F,-4.03% [at 42.5 µM] (inactive),–
NC(=S)NC(N)=S,-4.35% (inactive),–
Cc1nc2n(c(=O)c1CCN1CCC(c3noc4cc(F)ccc34)CC1)CCCC2,10.3% [at 42.5 µM] (inactive),–
O=C(O)c1cc(=O)c2ccccc2o1,-3.49% [at 42.5 µM] (inactive),–
O=C1OC2(c3ccc(O)cc3Oc3cc(O)ccc32)c2ccc(N=C=S)cc21,0% (inactive),–
COc1c(C)c2c(c(O)c1C/C=C(\C)CCC(=O)OCCN1CCOCC1)C(=O)OC2,–,0.237 µM (active)
C=Cc1ccccc1C=C,0.335% [at 240 µM] (inactive),–
CCCCCCCCCCOC(=O)c1ccccc1C(=O)OCCCCCCCC,4.34% (inactive),–
CC(C)NC[C@@H](O)COc1ccc(CC(N)=O)cc1,2.38% [at 42.5 µM] (inactive),–
Nc1nc2c(ncn2COCCO)c(=O)[nH]1,7.47% [at 42.5 µM] (inactive),–
OCCN1CCN(CCCN2c3ccccc3Sc3ccc(C(F)(F)F)cc32)CC1,–,10.6 µM (active)
COc1ccc2cc1Oc1ccc(cc1)C[C@H]1c3c(cc4c(c3Oc3cc5c(cc3OC)CCN(C)[C@@H]5C2)OCO4)CCN1C,0.107% [at 42.5 µM] (inactive),–
CCCCN(CCCC)CC(O)c1cc(Cl)cc2c1-c1ccc(Cl)cc1/C2=C/c1ccc(Cl)cc1 (stereo not given),-16.4% [at 42.5 µM] (inactive),–
CCCCCCCC/C=C\CCCCCCCCN,0.0901% [at 42.5 µM] (inactive),–
